ChEMBL document CHEMBL4513146, “CO-ADD screening of Karazin Kharkiv National University (Ukraine) compounds”
Results with a measured potency or affinity are listed apart.

How the values were obtained:
Klebsiella pneumoniae = conditions: Concentration 32 ug.mL-1;; ASSAY_TEST Inhibition of Bacterial Growth; detection method Absorption (OD600); MEDIA CAMHB; plate type 384well; NBS; CORNING #3640; time 18 hr
Candida albicans = conditions: Concentration 32 ug.mL-1; ASSAY_TEST Inhibition of Fungal Growth; detection method Absorption (OD530)
Cryptococcus neoformans = conditions: Concentration 32 ug.mL-1; ASSAY_TEST Inhibition of Fungal Growth; detection method Resazurin; Absorption (OD600-OD570); plate type 384well; NBS; CORNING #3640

Row | SMILES | Inhibition (Klebsiella pneumoniae) | Inhibition (Candida albicans) | Inhibition (Cryptococcus neoformans)
1 | Cc1c(Cl)cccc1-n1ccn2c(SCC(=O)c3c[nH]c4ccccc34)nnc2c1=O | 3.37% | 2.26% | -4.72%
2 | Cc1cc(C)c(NC(=O)Cn2nc3c4c5c(sc4ncn3c2=O)CCCC5)c(C)c1 | 7.2% | 39.7% | -18.32%
3 | CCc1ccc(N(Cc2ccccc2)S(=O)(=O)c2cccn3cnnc23)cc1 | 1.9% | 2.34% | -3.81%
4 | Cc1ccc(C)c(NC(=O)Cn2nc3n(C)c(=O)c4c(c(-c5ccccc5)cn4C)n3c2=O)c1 | -7.88% | 1.95% | -9.34%
5 | O=C(CSc1nnc2c(=O)n(-c3cccc(F)c3)ccn12)Nc1ccc(Br)cc1F | 15.26% | 5.02% | -13.45%
6 | COc1ccc(C(=O)CSc2nnc3c(=O)n(-c4ccc(F)c(F)c4)ccn23)cc1OC | 11.04% | 3.34% | -3.67%
7 | CCc1nnc2c(S(=O)(=O)N(Cc3cccc(F)c3)c3ccccc3)cccn12 | 10.23% | 3.58% | -7.54%
8 | Cc1nnc2ccc(S(=O)(=O)N(CC(=O)OC(C)(C)C)c3ccc4c(c3)OCO4)cn12 | 6.34% | 5.98% | -4.94%
9 | CCOc1ccc(-n2ccn3c(SCC(=O)c4ccc(C)cc4C)nnc3c2=O)cc1 | 5.02% | 2.76% | -5.48%
10 | Cc1cc(C)cc(Nc2nc(C)cc3nn(CC(=O)NC4CCCC4)c(=O)n23)c1 | 17.93% | 3.67% | -8.76%
11 | Cc1cccc(CN(c2cc(C)cc(C)c2)S(=O)(=O)c2cccn3c(C)nnc23)c1 | 4.64% | 1.12% | -10.57%
12 | O=C(Cn1nc2c(Oc3ccccc3)nccn2c1=O)Nc1ccccc1Cl | 5.8% | -0.88% | -12.94%
13 | CCOc1ccc(C(=O)CSc2nnc3c(=O)n(-c4ccc(OCC)cc4)ccn23)cc1 | 14.22% | 5.82% | -6.09%
14 | O=C(CSc1nnc2ccc(C(=O)NCc3ccccc3)cn12)Nc1ccccc1Br | 13.28% | 5.15% | -20.85%
15 | CCOC(=O)c1ccccc1NC(=O)CSc1nnc2ccc(C(=O)Nc3cccc(F)c3)cn12 | 3.32% | 0.61% | -6.96%
16 | Cc1ccc(NC(=O)c2ccc3nnc(SCC(=O)Nc4ccc(F)cc4)n3c2)cc1 | 0.72% | 4.31% | -5.93%
17 | O=c1n(Cc2nc(-c3ccc(F)cc3)no2)nc2ccc(-c3ccccc3)nn12 | 18.38% | -1.53% | -18.94%
18 | CCCc1nnc2c(=O)n(CC(=O)Nc3ccc(Br)cc3F)c3ccccc3n12 | -10.52% | 6.6% | -24.08%
19 | Cc1c(Cl)cccc1NC(=O)Cn1nc2c3c4c(sc3ncn2c1=O)CCCCC4 | 9.28% | 4.44% | -27.44%
20 | Cc1ccc2c(c1)N(C(=O)Cn1nc3ccc(Sc4ccccc4)nn3c1=O)CCO2 | 4.6% | -1.78% | -5.73%
21 | COC(=O)c1ccc(NC(=O)Cn2nc3ccc(C(=O)NCc4ccccc4)cn3c2=O)cc1 | 7.68% | 0.61% | -23.41%
22 | O=C(CSc1nnc2c(=O)n(-c3ccccc3)ccn12)Nc1ccccc1F | 7.24% | -0.73% | -14.95%
23 | COc1ccc(NC(=O)Cn2nc3ccc(-c4ccccc4)nn3c2=O)cc1Cl | -6.25% | 19.43% | -3.35%
24 | Cc1cccc(NC(=O)Cn2nc3c4cc(-c5ccc(F)cc5)nn4ccn3c2=O)c1C | 6.39% | 16.67% | -22.65%
25 | C=Cc1ccc(CN(c2ccc(C(C)C)cc2)S(=O)(=O)c2cccn3cnnc23)cc1 | 14.46% | 3.5% | -17.09%
26 | Cc1cc2nn(CC(=O)Nc3ccc(F)cc3Cl)c(=O)n2c(Nc2ccccc2C)n1 | 1.95% | 30.65% | -16.44%
27 | COc1ccc(CNC(=O)CSc2nnc3c4cc(-c5ccc(OC)cc5)nn4ccn23)cc1 | -0.91% | 1.93% | -6.67%
